# Test results: PubChem BioAssay (NCATS)
# Results filed as inconclusive are left out. Active and inactive are the calls of the source. The call rests on the fitted dose curve; in most records, active means well fitted curve in the direction sought with a large enough effect; inconclusive means small, poorly fitted or top-dose-only effect, or another doubt; inactive means no such curve, though single readings can be large; an effect the other way counts as inactive or inconclusive.
# Columns and labels:
# [1] = Quantitative High-Throughput drug screen in 47 multiple myeloma cell lines against the NCATS MIPE library collection: KHM11_PLB cell viability assay (AID 1918962); further: nearly all actives have a fitted effect of over 35% in size
# Outline: (§1)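 Relative luminescence from CellTiter-Glo served as the viability signal, referenced to DMSO-treated (100%) and cell-free medium (0%) controls. Treatment lasted 48 hours at 37C with 500 cells per well.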
# [2] = Quantitative High-Throughput drug screen in 47 multiple myeloma cell lines against the NCATS MIPE library collection: JIM3_ECACC cell viability assay (AID 1918963; further: nearly all actives have a fitted effect of over 35% in size)
# Outline: as §1
# [3] = Quantitative High-Throughput drug screen in 47 multiple myeloma cell lines against the NCATS MIPE library collection: JIM1_ECACC cell viability assay (AID 1918964)
# Outline: (§2)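 Primary qHTS used for cherry-picking: cells at 500/well, library compounds for 48 h (37C, 5% CO2), luminescent ATP assay.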
# [4] = Quantitative High-Throughput drug screen in 47 multiple myeloma cell lines against the NCATS MIPE library collection: INA6_PLB cell viability assay (AID 1918965; further: nearly all actives have a fitted effect of over 55% in size)
# Outline: as §1
# [5] = Quantitative High-Throughput drug screen in 47 multiple myeloma cell lines against the NCATS MIPE library collection: Karpas25_ECACC cell viability assay (AID 1918968; further: nearly all actives have a fitted effect of over 35% in size)
# Outline: as §2
# [6] = Quantitative High-Throughput drug screen in 47 multiple myeloma cell lines against the NCATS MIPE library collection: KMS27_JCRB cell viability assay (AID 1918970); settings: KMS27 myeloma cells, CellTiter-Glo ATP viability, 48 h; viability (% of DMSO): at 45.8 µM (top of the series); further: nearly all actives have a fitted effect of over 30% in size
# Outline: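 CellTiter-Glo luminescence after 48 h drug exposure at 37 °C; 500 cells/well, 1536-well format, pin-tool compound addition; DMSO = 100%, media-only = 0% viability.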
# [7] = Quantitative High-Throughput drug screen in 47 multiple myeloma cell lines against the NCATS MIPE library collection: KMS12PE_JCRB cell viability assay (AID 1918972); further: nearly all actives have a fitted effect of over 30% in size
# Outline: as §1
# [8] = Quantitative High-Throughput drug screen in 47 multiple myeloma cell lines against the NCATS MIPE library collection: KMS20_JCRB cell viability assay (AID 1918973); further: nearly all actives have a fitted effect of over 45% in size
# Outline: as §2
# [9] = Quantitative High-Throughput drug screen in 47 multiple myeloma cell lines against the NCATS MIPE library collection: KMS26_JCRB cell viability assay (AID 1918975); further: nearly all actives have a fitted effect of over 45% in size
# Outline: (§3)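 Approved and investigational drugs from MIPE 4.0 were added by pin tool to 500 cells per well. After 48 hours at 37C, ATP-based CellTiter-Glo luminescence indicated remaining viability.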
# [10] = Quantitative High-Throughput drug screen in 47 multiple myeloma cell lines against the NCATS MIPE library collection: NCIH929_DSMZ cell viability assay (AID 1918978); further: nearly all actives have a fitted effect of over 35% in size
# Outline: (§4)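 Readout: median RLU from CellTiter-Glo after 5 min at room temperature. Preceding step was 48 h drug treatment of 500 cells/well at 37 °C, 5% CO2, with DMSO-only and media-only control wells.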
# [11] = Quantitative High-Throughput drug screen in 47 multiple myeloma cell lines against the NCATS MIPE library collection: OCIMY1_PLB cell viability assay (AID 1918979); further: nearly all actives have a fitted effect of over 35% in size
# Outline: as §4
# [12] = Quantitative High-Throughput drug screen in 47 multiple myeloma cell lines against the NCATS MIPE library collection: MM1S_ATCC cell viability assay (AID 1918980); further: nearly all actives have a fitted effect of over 45% in size
# Outline: as §4
# [13] = Quantitative High-Throughput drug screen in 47 multiple myeloma cell lines against the NCATS MIPE library collection: MM1R_ATCC cell viability assay (AID 1918981); further: nearly all actives have a fitted effect of over 35% in size
# Outline: as §4
# [14] = Quantitative High-Throughput drug screen in 47 multiple myeloma cell lines against the NCATS MIPE library collection: LP1_DSMZ cell viability assay (AID 1918982); further: nearly all actives have a fitted effect of over 35% in size
# Outline: as §4
# [15] = Quantitative High-Throughput drug screen in 47 multiple myeloma cell lines against the NCATS MIPE library collection: H1112_PLB cell viability assay (AID 1918967; further: nearly all actives have a fitted effect of over 30% in size)
# Outline: as §2
# [16] = Quantitative High-Throughput drug screen in 47 multiple myeloma cell lines against the NCATS MIPE library collection: MMM1_PLB cell viability assay (AID 1918976); further: nearly all actives have a fitted effect of over 35% in size
# Outline: as §4
# [17] = Quantitative High-Throughput drug screen in 47 multiple myeloma cell lines against the NCATS MIPE library collection: MOLP8_DSMZ cell viability assay (AID 1918977); further: nearly all actives have a fitted effect of over 45% in size
# Outline: as §4
# [18] = Quantitative High-Throughput drug screen in 47 multiple myeloma cell lines against the NCATS MIPE library collection: JJN3_DSMZ cell viability assay (AID 1918966; further: nearly all actives have a fitted effect of over 50% in size)
# Outline: as §2
# [19] = Quantitative High-Throughput drug screen in 47 multiple myeloma cell lines against the NCATS MIPE library collection: KMS12BM_JCRB cell viability assay (AID 1918971); further: nearly all actives have a fitted effect of over 35% in size
# Outline: as §3
# [20] = Quantitative High-Throughput drug screen in 47 multiple myeloma cell lines against the NCATS MIPE library collection: KMS21BM_JCRB cell viability assay (AID 1918974); settings: ATP luminescence, 48 h; viability: at 45.8 µM (top of the series)
# Outline: as §2
# Potency means the concentration at half of the fitted maximal effect.
SMILES,Potency [1],Potency [2],Potency [3],Potency [4],Potency [5],Potency [6],Potency [7],Potency [8],Potency [9],Potency [10],Potency [11],Potency [12],Potency [13],Potency [14],Potency [15],Potency [16],Potency [17],Potency [18],Potency [19],Potency [20]
OCc1ccccc1O[C@@H]1O[C@H](CO)[C@H](O)[C@H](O)[C@H]1O,inactive,inactive,inactive,13.2 µM (active),inactive,inactive,inactive,inactive,inactive,11.8 µM (active),inactive,20.9 µM (active),inactive,inactive,,,,,,
O=C(O)C[C@H](O)C[C@H](O)C=Cc1c(C2CC2)nc2ccccc2c1-c1ccc(F)cc1,7.43 µM (active),14.8 µM (active),935 nM (active),4.18 µM (active),4.69 µM (active),3.32 µM (active),3.72 µM (active),,18.7 µM (active),3.72 µM (active),,5.26 µM (active),5.9 µM (active),,13.2 µM (active),14.8 µM (active),4.69 µM (active),,,
O=[N+]([O-])c1cn2c(n1)OC[C@@H](OCc1ccc(OC(F)(F)F)cc1)C2,inactive,inactive,inactive,,inactive,,inactive,,inactive,inactive,inactive,2.64 µM (active),,inactive,inactive,8.33 µM (active),inactive,,,
COc1cc(C=CC(=O)CC(=O)C=Cc2ccc(O)c(OC)c2)ccc1O,6.05 µM (active),4.81 µM (active),,1.52 µM (active),0.96 µM (active),3.03 µM (active),7.62 µM (active),6.05 µM (active),48.1 µM (active),3.4 µM (active),21.5 µM (active),27 µM (active),7.62 µM (active),30.3 µM (active),6.79 µM (active),38.2 µM (active),9.59 µM (active),13.6 µM (active),19.1 µM (active),
CC(C)(N)c1ccc(-c2nc3ccccc3nc2-c2ccccc2)cc1,8.33 µM (active),18.7 µM (active),,9.35 µM (active),16.6 µM (active),18.7 µM (active),7.43 µM (active),4.18 µM (active),26.4 µM (active),4.69 µM (active),23.5 µM (active),18.7 µM (active),26.4 µM (active),18.7 µM (active),14.8 µM (active),18.7 µM (active),,20.9 µM (active),26.4 µM (active),5.26 µM (active)
CC(=O)NCC(=O)N1[C@H]2CC[C@H]1c1cc(Nc3ncc(C(F)(F)F)c(NC4CCC4)n3)ccc12,0.526 µM (active),1.18 µM (active),,0.935 µM (active),1.87 µM (active),0.166 µM (active),0.105 µM (active),1.32 µM (active),5.26 µM (active),0.935 µM (active),14.8 µM (active),3.32 µM (active),2.35 µM (active),7.43 µM (active),16.6 µM (active),1.66 µM (active),,2.64 µM (active),9.35 µM (active),
COc1cc(OC)cc(-c2ccc3ncc4ccc(=O)n(-c5ccc(N6CCNCC6)c(C(F)(F)F)c5)c4c3c2)c1,5.9 µM (active),10.5 µM (active),,3.72 µM (active),2.96 µM (active),1.66 µM (active),3.72 µM (active),4.18 µM (active),5.9 µM (active),3.72 µM (active),14.8 µM (active),3.32 µM (active),4.69 µM (active),5.9 µM (active),2.09 µM (active),7.43 µM (active),4.18 µM (active),5.9 µM (active),5.26 µM (active),5.26 µM (active)
COc1cccc2c1C(=O)c1c(O)c3c(c(O)c1C2=O)C[C@@](O)(C(C)=O)C[C@H]3O[C@H]1C[C@H](N)[C@H](O)[C@H](C)O1,0.235 µM (active),0.0935 µM (active),,0.0332 µM (active),0.0372 µM (active),0.0372 µM (active),0.0662 µM (active),0.0526 µM (active),0.296 µM (active),0.0469 µM (active),0.332 µM (active),0.0469 µM (active),0.0264 µM (active),0.209 µM (active),0.209 µM (active),0.166 µM (active),0.132 µM (active),0.105 µM (active),0.0662 µM (active),
CC(Oc1ccc(O)cc1)(P(=O)(O)O)P(=O)(O)O,inactive,inactive,inactive,,,inactive,inactive,,inactive,,inactive,,,inactive,inactive,inactive,inactive,,,
C=C(C)[C@@H]1CC[C@]2(C(=O)O)CC[C@]3(C)[C@H](CC[C@@H]4[C@@]5(C)CC[C@H](O)C(C)(C)[C@@H]5CC[C@]43C)[C@@H]12,3.72 µM (active),inactive,inactive,inactive,,inactive,0.0372 µM (active),,inactive,inactive,inactive,inactive,inactive,inactive,inactive,,inactive,,,
